Activity calls are given as the source filed them. Unless noted, how the calls were made is not given here.
What was measured:
[1] = resazurin metabolic signal in HepG2 cells – cell-based, resazurin fluorescence, 24 h, PK04 Diversity Set, profiling panel (AID 1172); details: HepG2 viability, higher = more signal; further: test concentration not given here
[2] = budding yeast growth changes without added modifier – OD600, strain BY4716, 24 h, basal condition, primary screen (AID 1173); details: S. cerevisiae BY4716 growth, OD600, 24 h; higher = more signal, called active from +8 up or from −8 down
[3] = viability profiling in MM1S myeloma cells – cell-based, resazurin fluorescence, basal, 24 h, PK04 Diversity Set, profiling panel (AID 1174); details: higher = more signal, called active from +8 up or from −8 down;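 further: MM1S multiple myeloma cell line; test concentration not given here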
[4] = biological target: Dihydroorotate dehydrogenase (quinone), mitochondrial (Plasmodium falciparum (isolate 3D7)) (UniProt Q08210); test: inhibition of P. falciparum DHODH – biochemical, C-terminal His tag, absorbance 600 nm, primary screen (AID 1175); details: PfDHODH enzyme, DCIP absorbance 600 nm; higher = more signal, called active from +8 up or from −8 down;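 further: recombinant parasite enzyme with a five histidine tag at its C terminus; test concentration not given here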
[5] = inhibition of PAO1 biofilm formation – strain PAO1, LB-PBS medium, absorbance 600 nm, primary screen (AID 1176); further: test concentration not given here; details: P. aeruginosa PAO1 growth/biofilm, A600, 12 h; higher = more signal
[6] = growth modulation of vineyard yeast isolate – strain RM11-1a, OD600, basal, 24 h, primary screen (AID 1177);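 further: cultures grown under basal conditions with no added stressor; test concentration not given here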; details: S. cerevisiae RM11-1a growth, OD600, 24 h; higher = more signal, called active from +8 up or from −8 down
[7] = growth of efflux-deficient E. coli DRC39 – strain DRC39, OD650, 24 h, E. coli filamentation inducers, primary screen (AID 1178);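 further: growth measured as culture turbidity by optical density at 650 nm; test concentration not given here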; details: E. coli DRC39 acrAB, higher = more signal, called active from +8 up or from −8 down
[8] = growth of efflux-deficient E. coli DRC39 – strain DRC39, OD650, 48 h, E. coli filamentation inducers, primary screen (AID 1179);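 further: screen aims at cell division blockers that make cells filament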; details: E. coli DRC39 delta-acrAB growth, higher = more signal, called active from +8 up or from −8 down
[9] = viability profiling in RPMI8226 myeloma cells – cell-based, resazurin fluorescence, basal, 24 h, PK04 Diversity Set, profiling panel (AID 1180); details: higher = more signal;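 further: RPMI8826 multiple myeloma cell line at 5000 cells per well; test concentration not given here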
[10] = biological target: E3 ubiquitin-protein ligase XIAP (Homo sapiens) (UniProt P98170); test: small molecules binding XIAP protein – biophysical, small-molecule microarray, fluorescence 635 nm, primary screen (AID 1181); details: higher = more signal;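 further: score merges 667 nm emission and signal to noise over triplicate slides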
E3 ubiquitin-protein ligase XIAP (Homo sapiens), sequence (P98170 whole entry, looked up): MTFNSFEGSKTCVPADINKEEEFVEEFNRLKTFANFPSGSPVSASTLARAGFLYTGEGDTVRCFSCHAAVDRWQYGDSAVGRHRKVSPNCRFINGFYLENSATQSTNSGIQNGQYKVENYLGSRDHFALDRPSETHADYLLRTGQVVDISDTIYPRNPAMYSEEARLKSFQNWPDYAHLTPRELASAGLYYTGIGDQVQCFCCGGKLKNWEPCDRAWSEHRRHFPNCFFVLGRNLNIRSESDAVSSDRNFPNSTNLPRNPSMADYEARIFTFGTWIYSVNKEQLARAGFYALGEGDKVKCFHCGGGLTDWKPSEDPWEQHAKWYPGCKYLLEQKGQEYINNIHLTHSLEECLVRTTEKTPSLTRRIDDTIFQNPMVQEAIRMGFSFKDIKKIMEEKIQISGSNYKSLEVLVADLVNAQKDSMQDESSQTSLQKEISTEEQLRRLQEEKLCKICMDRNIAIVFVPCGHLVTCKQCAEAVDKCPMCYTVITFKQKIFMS

Dihydroorotate dehydrogenase (quinone), mitochondrial (Plasmodium falciparum (isolate 3D7)), sequence (Q08210 whole entry, looked up): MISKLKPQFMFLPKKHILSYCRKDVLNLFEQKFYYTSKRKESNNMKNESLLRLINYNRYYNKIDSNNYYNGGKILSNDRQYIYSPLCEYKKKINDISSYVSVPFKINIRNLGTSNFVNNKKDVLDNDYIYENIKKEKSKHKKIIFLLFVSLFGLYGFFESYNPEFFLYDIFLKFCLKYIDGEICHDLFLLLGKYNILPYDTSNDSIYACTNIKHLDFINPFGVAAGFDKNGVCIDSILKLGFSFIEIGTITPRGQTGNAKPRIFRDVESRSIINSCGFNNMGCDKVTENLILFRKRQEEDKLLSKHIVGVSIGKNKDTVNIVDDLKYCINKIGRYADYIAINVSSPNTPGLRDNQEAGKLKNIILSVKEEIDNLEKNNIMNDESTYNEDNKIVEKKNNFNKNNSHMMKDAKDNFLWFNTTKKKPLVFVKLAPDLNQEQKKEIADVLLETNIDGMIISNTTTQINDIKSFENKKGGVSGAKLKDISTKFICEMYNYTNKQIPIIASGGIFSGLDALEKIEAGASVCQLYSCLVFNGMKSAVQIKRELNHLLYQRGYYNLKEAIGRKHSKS

Row | Compound | z-score [1] | z-score [2] | z-score [3] | composite z-score [4] | z-score [5] | z-score [6] | z-score [7] | z-score [8] | z-score [9] | composite z-score [10]
1 | COC(=O)[C@H](CCSC)NC(=O)CC=C[C@@H](C)CO | -0.838 | 0.0957 (inactive) | 0.311 (inactive) | 0.521 (inactive) | -0.895 (inactive) | 0.489 (inactive) | -1.07 (inactive) | -0.576 (inactive) | 0.475 | 0.262
2 | Cc1cc(C)c(-c2cc([C@H](C)ON=C[C@@H](C)[C@H](OCc3ccccc3)C(C)C)on2)c(C)c1 | -0.811 | 0.462 (inactive) | -0.258 (inactive) | -0.382 (inactive) | -0.23 (inactive) | 0.255 (inactive) | 0.262 (inactive) | 0.336 (inactive) | -0.522 | 0.02
3 | COC(=O)[C@H](C)NC(=O)CC=C[C@@H](C)[C@@H]1C=C[C@H](O)[C@@H](CO)O1 | -0.261 | 0.104 (inactive) | -0.543 (inactive) | -0.0763 (inactive) | 0.25 (inactive) | 0.253 (inactive) | 0.64 (inactive) | 0.384 (inactive) | -0.845 | 0.0623
4 | CCN1C(=O)[C@H]2[C@H]3[C@H](O)[C@H](O)CC(=NO[C@@H]4O[C@H](CO)[C@@H](O)[C@H](O)[C@H]4O)[C@H]3CC[C@H]2C1=O | -0.171 | -0.305 (inactive) | 0.298 (inactive) | -0.707 (inactive) | 0.519 (inactive) | -0.782 (inactive) | -0.18 (inactive) | -0.446 (inactive) | 0.064 | -0.11
5 | CC(=O)OC[C@H]1O[C@H](C#CCC2CCCCC2)C=C[C@@H]1OC(C)=O | 0.0616 | -3.69 (inactive) | -2.52 (inactive) | -0.529 (inactive) | 0.781 (inactive) | 0.143 (inactive) | 1.07 (inactive) | 0.591 (inactive) | -1.24 | -0.0314
6 | COC(=O)[C@H](C)NC(=O)CCC1CC(OC(=O)NCCc2ccc(F)cc2)CC2(CCCC(COC(=O)NCc3ccccc3)O2)O1 (stereo not given in full) | 0.445 | 1.45 (inactive) | 1.05 (inactive) | 0.152 (inactive) | 0.119 (inactive) | 1.02 (inactive) | 0.0734 (inactive) | -0.445 (inactive) | 1.07 | -0.0601
7 | O=C1C2=CC[C@H]3C(=O)N(C[C@@H]4CCCO4)C(=O)[C@H]3[C@H]2[C@H](O)[C@@H]2O[C@H]12 | -0.154 | -0.87 (inactive) | -4.71 (inactive) | -0.619 (inactive) | -0.343 (inactive) | -0.511 (inactive) | 0.0929 (inactive) | 0.424 (inactive) | -1.7 | 0.204
8 | CCCCOC(OCCCC)C(O)CSc1ccc2ccccc2c1 (stereo not given) | -0.879 | -2.07 (inactive) | -1.99 (inactive) | -0.161 (inactive) | 0.344 (inactive) | 0.363 (inactive) | 0.872 (inactive) | 1.01 (inactive) | -1.37 | 0.0506
9 | CCN1C(=O)[C@H]2[C@H]3[C@H](O)[C@H](O)CC(=NO[C@H](C)c4cn([C@H](CO)Cc5ccccc5)nn4)[C@@H]3CC[C@H]2C1=O | -0.948 | 0.0722 (inactive) | -1.37 (inactive) | -0.613 (inactive) | 0.359 (inactive) | -0.141 (inactive) | 1.44 (inactive) | 0.829 (inactive) | -1.46 | 0.0178
10 | O=C1[C@H]2[C@H]3[C@H](O)[C@H](O)CC(=NO[C@@H]4O[C@H](CO)[C@@H](O)[C@H](O)[C@H]4O)[C@@H]3CC[C@H]2C(=O)N1C1CCCCC1 | -0.841 | 0.431 (inactive) | -2.35 (inactive) | -0.201 (inactive) | 0.553 (inactive) | 0.237 (inactive) | -0.0163 (inactive) | 0.27 (inactive) | -0.917 | -0.132
11 | CCOC(=O)[C@H](CC(C)C)NC(=O)CCC1CC(OC(=O)NCCc2ccc(F)cc2)CC2(CCCC(COC(=O)NCc3cccc(C(F)(F)F)c3)O2)O1 (stereo not given in full) | 0.0989 | 0.924 (inactive) | 0.0492 (inactive) | 0.324 (inactive) | 0.672 (inactive) | 0.924 (inactive) | 0.687 (inactive) | 0.0609 (inactive) | 0.15 | -0.383
12 | O=C1CCCC=C1C(O)c1ccc([N+](=O)[O-])cc1 (stereo not given) | -0.426 | -0.851 (inactive) | -0.57 (inactive) | -0.42 (inactive) | -0.47 (inactive) | -0.66 (inactive) | 0.47 (inactive) | 0.4 (inactive) | -0.865 | -0.0019
13 | CCN1C(=O)[C@H]2[C@H]3[C@H](O)[C@H](O)CC(=NOCC[C@@H]4C=C[C@H](OC(C)=O)[C@@H](COC(C)=O)O4)[C@@H]3CC[C@H]2C1=O | -1.02 | 0.508 (inactive) | -1.85 (inactive) | -0.666 (inactive) | 1.22 (inactive) | -0.183 (inactive) | 0.178 (inactive) | -0.0655 (inactive) | -1.05 | 0.134
14 | CC(C)CON=C1C[C@@H](O)[C@@H](O)[C@@H]2[C@@H]3C(=O)N(Cc4ccccc4)C(=O)[C@@H]3CC[C@H]12 | 0.0344 | -1.11 (inactive) | 1.15 (inactive) | -0.451 (inactive) | 0.92 (inactive) | -1.17 (inactive) | 0.68 (inactive) | -1.08 (inactive) | 0.851 | -0.0436
15 | COc1ccc(O[C@H]2C=C[C@@H](c3ccccc3)O[C@@H]2CON=C2c3cc(OC)ccc3O[C@H](c3cccc(OC)c3)[C@H]2O)cc1 | -0.568 | 0.311 (inactive) | -0.89 (inactive) | 0.586 (inactive) | 1.53 (inactive) | 0.041 (inactive) | 0.779 (inactive) | -0.824 (inactive) | -0.387 | -0.206
16 | CC(C)=NO[C@@H](C)c1cn([C@H](CO)Cc2ccccc2)nn1 | -1.27 | -1.16 (inactive) | -0.597 (inactive) | -1.44 (inactive) | 0.0889 (inactive) | -2.2 (inactive) | 0.0116 (inactive) | -1.77 (inactive) | -1.18 | 0.314
17 | COC(OC)[C@@H](C)[C@H](OC)[C@@H](C)[C@H](OC)c1ccccc1 | -0.634 | -1.31 (inactive) | -2.8 (inactive) | -2.36 (inactive) | 0.912 (inactive) | -1.02 (inactive) | 0.366 (inactive) | -0.0254 (inactive) | -0.466 | -0.138
18 | C[C@H]1CC[C@H]2C(=O)O[C@H](CO)CN2[C@@H]1c1ccc(Br)cc1 | 0.72 | -8.2 (active) | 0.678 (inactive) | 0.586 (inactive) | 0.441 (inactive) | -0.356 (inactive) | 0.342 (inactive) | -0.016 (inactive) | -0.817 | 0.0733
19 | CC(C)(C)N1C(=O)[C@H]2[C@H]3[C@H](O)[C@H](O)CC(=NOC[C@@H](O)COCc4ccco4)[C@@H]3CC[C@H]2C1=O | -0.28 | 0.382 (inactive) | 0.0017 (inactive) | -0.0796 (inactive) | 0.213 (inactive) | -0.0396 (inactive) | -0.323 (inactive) | -0.253 (inactive) | 0.589 | -0.173
20 | O=C1C=C[C@@H](O)[C@@H]2[C@@H]3C(=O)N(Cc4ccc5c(c4)OCO5)C(=O)[C@@H]3CC[C@@H]12 | -0.557 | 0.516 (inactive) | 0.966 (inactive) | 0.0627 (inactive) | 0.0122 (inactive) | -0.129 (inactive) | 0.207 (inactive) | -0.173 (inactive) | 0.422 | -0.0233
21 | CO[C@H]1COC(=O)CC=C[C@H](C)[C@H](OC)COC(=O)[C@@H](C)NC(=O)CC=C[C@@H]1C | 0.664 | -1.17 (inactive) | 0.623 (inactive) | -0.498 (inactive) | -0.467 (inactive) | -1.22 (inactive) | 0.124 (inactive) | -0.0133 (inactive) | 0.379 | 0.0399
22 | O=C1CCCC=C1C(O)C1CCCCC1 (stereo not given) | -0.075 | -0.143 (inactive) | -0.254 (inactive) | -1.76 (inactive) | -0.458 (inactive) | -0.647 (inactive) | 0.342 (inactive) | 0.456 (inactive) | 0.289 | -0.242
23 | CC(C)=NOC(C)CN1CCCc2nc(C)c(C)cc21 (stereo not given) | -0.249 | -0.211 (inactive) | -0.0014 (inactive) | 0.787 (inactive) | 0.854 (inactive) | -0.0702 (inactive) | 0.0251 (inactive) | -0.726 (inactive) | -0.572 | -0.0676
24 | CC(C)[C@@H](OCc1ccccc1)[C@H](C)C=NOC[C@@H](O)[C@H]1O[C@@H]2OC(C)(C)O[C@@H]2[C@H]1O | -0.752 | -0.848 (inactive) | -0.587 (inactive) | 0.188 (inactive) | 0.241 (inactive) | 1.28 (inactive) | 0.0024 (inactive) | -1.79 (inactive) | -0.766 | 0.191
25 | CC1(C)O[C@H]2OC([C@H](O)CON3C(=O)c4ccccc4C3=O)[C@H](O)[C@H]2O1 (stereo not given in full) | 0.109 | 0.457 (inactive) | -0.409 (inactive) | -0.559 (inactive) | -0.151 (inactive) | -0.854 (inactive) | 0.345 (inactive) | 0.209 (inactive) | 0.0738 | -0.261
26 | C=CC[C@@H]1C=C[C@H](Oc2ccc(C)cc2)[C@@H](COC(=O)NCc2cccc3ccccc23)O1 | 1.08 | -0.469 (inactive) | 0.841 (inactive) | 0.438 (inactive) | 0.119 (inactive) | 0.74 (inactive) | -0.899 (inactive) | -0.629 (inactive) | 0.901 | -0.0559
